# Numbering of substitutions follows the chain as printed.
# Key:
# Test in all cases: PBM; 200 nM protein, PBS
# Conditions in all cases: dsDNA, one strand shown
# HOXB4 [1] = biological target: HOXB4 (Homo sapiens, UniProt P17483 148-234)
# SHOX [2] = biological target: SHOX (Homo sapiens, UniProt O15266 103-189)
# VENTX [3] = biological target: T1, VENTX (Homo sapiens, UniProt O95231 78-163, R121Q)
# T1 sequence: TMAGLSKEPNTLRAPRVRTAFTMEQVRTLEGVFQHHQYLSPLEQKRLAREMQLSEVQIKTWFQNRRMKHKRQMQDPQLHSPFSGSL
# HOXB9 [4] = biological target: HOXB9 (Homo sapiens, UniProt P17482 171-250, T197M)
# HOXA4 [5] = biological target: HOXA4 (Homo sapiens, UniProt Q00056 201-287, W262R)
# HOXC9 [6] = biological target: HOXC9 (Homo sapiens, UniProt P31274 178-260, K195R)
# VENTX [7] = biological target: T2, VENTX (Homo sapiens, UniProt O95231 78-163)
# T2 sequence: T1 sequence with Q44R
# HOXA7 [8] = biological target: HOXA7 (Homo sapiens, UniProt P31268 116-202)
# HOXC10 [9] = biological target: HOXC10 (Homo sapiens, UniProt Q9NYD6 254-340)
# ALX4 [10] = biological target: ALX4 (Homo sapiens, UniProt Q9H161 200-286)
# PAX4 = biological target: T3, PAX4 (Homo sapiens, UniProt O43316 9-242, R200K)
# T3 sequence: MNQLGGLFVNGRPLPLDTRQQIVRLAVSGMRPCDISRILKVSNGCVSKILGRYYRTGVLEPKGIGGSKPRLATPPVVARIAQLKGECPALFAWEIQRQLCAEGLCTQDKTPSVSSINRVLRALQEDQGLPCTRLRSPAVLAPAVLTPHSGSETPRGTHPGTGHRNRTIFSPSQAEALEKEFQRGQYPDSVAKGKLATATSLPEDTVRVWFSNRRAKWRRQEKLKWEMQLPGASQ
# VENTX [11] = biological target: T4, VENTX (Homo sapiens, UniProt O95231 78-163, Y115F)
# T4 sequence: T1 sequence with Y38F, Q44R
# HOXB6 [12] = biological target: HOXB6 (Homo sapiens, UniProt P17509 132-218, K202E)
# ALX4 [13] = biological target: ALX4 (Homo sapiens, UniProt Q9H161 200-286, Q225E)
# HOXA2 [14] = biological target: HOXA2 (Homo sapiens, UniProt O43364 129-215, R185T)
# HOXA4 [15] = biological target: HOXA4 (Homo sapiens, UniProt Q00056 201-287, R217L)
# HOXB9 [16] = biological target: HOXB9 (Homo sapiens, UniProt P17482 171-250)
# HOXB4 [17] = biological target: HOXB4 (Homo sapiens, UniProt P17483 148-234, V174I)
# HOXC9 [18] = biological target: HOXC9 (Homo sapiens, UniProt P31274 178-260)
# ALX1 [19] = biological target: ALX1 (Homo sapiens, UniProt Q15699 118-204, L144V)
# ALX3 [20] = biological target: ALX3 (Homo sapiens, UniProt O95076 139-225, N203Q)
# HOXD13 [21] = biological target: HOXD13 (Homo sapiens, UniProt P35453 263-343, T313R)
# SHOX [22] = biological target: SHOX (Homo sapiens, UniProt O15266 103-189, R173C)
# HOXC9 [23] = biological target: HOXC9 (Homo sapiens, UniProt P31274 178-260, R193K)
# HOXA2 [24] = biological target: HOXA2 (Homo sapiens, UniProt O43364 129-215, R185K)
# ALX1 [25] = biological target: ALX1 (Homo sapiens, UniProt Q15699 118-204, L144R)
# HOXD13 [26] = biological target: HOXD13 (Homo sapiens, UniProt P35453 263-343)
# HOXA4 [27] = biological target: HOXA4 (Homo sapiens, UniProt Q00056 201-287)
# HOXC10 [28] = biological target: HOXC10 (Homo sapiens, UniProt Q9NYD6 254-340, K271E)
# ALX3 [29] = biological target: ALX3 (Homo sapiens, UniProt O95076 139-225)
# PROP1 [30] = biological target: PROP1 (Homo sapiens, UniProt O75360 56-141)
# PROP1 [31] = biological target: PROP1 (Homo sapiens, UniProt O75360 56-141, R99H)
# VAX1 [32] = biological target: VAX1 (Homo sapiens, UniProt Q5SQQ9 86-172)
# ALX3 [33] = biological target: ALX3 (Homo sapiens, UniProt O95076 139-225, L168Q)
# HOXD13 [34] = biological target: HOXD13 (Homo sapiens, UniProt P35453 263-343, T313A)
# HOXB9 [35] = biological target: HOXB9 (Homo sapiens, UniProt P17482 171-250, R186Q)
# HOXC9 [36] = biological target: HOXC9 (Homo sapiens, UniProt P31274 178-260, R222W)
# ALX3 [37] = biological target: ALX3 (Homo sapiens, UniProt O95076 139-225, L168V)
# PROP1 [38] = biological target: PROP1 (Homo sapiens, UniProt O75360 56-141, F88S)
# VAX1 [39] = biological target: VAX1 (Homo sapiens, UniProt Q5SQQ9 86-172, T142I)
# HOXA2 [40] = biological target: HOXA2 (Homo sapiens, UniProt O43364 129-215, Y150S)
# HOXA7 [41] = biological target: HOXA7 (Homo sapiens, UniProt P31268 116-202, W177C)
# ALX1 [42] = biological target: ALX1 (Homo sapiens, UniProt Q15699 118-204)
# HOXA4 [43] = biological target: HOXA4 (Homo sapiens, UniProt Q00056 201-287, W262F)
# ALX3 [44] = biological target: ALX3 (Homo sapiens, UniProt O95076 139-225, N203S)
# HOXA2 [45] = biological target: HOXA2 (Homo sapiens, UniProt O43364 129-215)
# VAX1 [46] = biological target: VAX1 (Homo sapiens, UniProt Q5SQQ9 86-172, K157R)
# HOXB6 [47] = biological target: HOXB6 (Homo sapiens, UniProt P17509 132-218)
# Sequence of HOXB6 (Homo sapiens, UniProt P17509 132-218) (P17509 132-218): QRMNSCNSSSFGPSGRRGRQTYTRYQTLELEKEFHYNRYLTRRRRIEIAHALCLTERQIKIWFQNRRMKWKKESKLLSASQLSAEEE
# Sequence of HOXD13 (Homo sapiens, UniProt P35453 263-343, T313R) (P35453 263-343 T313R): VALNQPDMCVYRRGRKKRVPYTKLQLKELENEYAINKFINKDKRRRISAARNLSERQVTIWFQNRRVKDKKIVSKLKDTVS
# Sequence of HOXA2 (Homo sapiens, UniProt O43364 129-215, R185K) (O43364 129-215 R185K): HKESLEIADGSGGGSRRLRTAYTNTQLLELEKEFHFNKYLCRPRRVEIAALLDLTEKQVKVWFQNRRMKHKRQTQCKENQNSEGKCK
# Sequence of HOXC9 (Homo sapiens, UniProt P31274 178-260, K195R) (P31274 178-260 K195R): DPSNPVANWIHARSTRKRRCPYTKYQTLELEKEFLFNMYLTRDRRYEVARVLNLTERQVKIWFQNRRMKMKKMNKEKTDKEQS
# Sequence of HOXB4 (Homo sapiens, UniProt P17483 148-234) (P17483 148-234): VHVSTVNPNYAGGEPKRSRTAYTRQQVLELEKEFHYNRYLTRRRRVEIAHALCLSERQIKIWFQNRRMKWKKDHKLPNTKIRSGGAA
# Sequence of HOXD13 (Homo sapiens, UniProt P35453 263-343) (P35453 263-343): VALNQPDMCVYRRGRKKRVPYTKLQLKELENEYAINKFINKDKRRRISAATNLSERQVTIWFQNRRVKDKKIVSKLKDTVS
# Sequence of ALX3 (Homo sapiens, UniProt O95076 139-225, N203S) (O95076 139-225 N203S): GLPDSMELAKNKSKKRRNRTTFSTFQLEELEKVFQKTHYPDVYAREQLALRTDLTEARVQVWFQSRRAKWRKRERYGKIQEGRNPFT
# Sequence of ALX3 (Homo sapiens, UniProt O95076 139-225) (O95076 139-225): as the sequence (O95076 139-225 N203S) above, with S65N counted along it
# Sequence of HOXB4 (Homo sapiens, UniProt P17483 148-234, V174I) (P17483 148-234 V174I): as the sequence (P17483 148-234) above, with V27I counted along it
# Sequence of HOXA4 (Homo sapiens, UniProt Q00056 201-287, R217L) (Q00056 201-287 R217L): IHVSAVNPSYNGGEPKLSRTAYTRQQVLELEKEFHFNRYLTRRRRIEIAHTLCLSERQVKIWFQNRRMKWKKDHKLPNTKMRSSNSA
# Sequence of HOXA2 (Homo sapiens, UniProt O43364 129-215, Y150S) (O43364 129-215 Y150S): as the sequence (O43364 129-215 R185K) above, with Y22S, K57R counted along it
# Sequence of HOXA4 (Homo sapiens, UniProt Q00056 201-287) (Q00056 201-287): as the sequence (Q00056 201-287 R217L) above, with L17R counted along it
# Sequence of ALX1 (Homo sapiens, UniProt Q15699 118-204, L144R) (Q15699 118-204 L144R): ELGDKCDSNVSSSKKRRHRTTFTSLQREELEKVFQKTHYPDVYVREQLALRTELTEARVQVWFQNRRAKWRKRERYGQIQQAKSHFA
# Sequence of ALX3 (Homo sapiens, UniProt O95076 139-225, N203Q) (O95076 139-225 N203Q): as the sequence (O95076 139-225 N203S) above, with S65Q counted along it
# Sequence of SHOX (Homo sapiens, UniProt O15266 103-189) (O15266 103-189): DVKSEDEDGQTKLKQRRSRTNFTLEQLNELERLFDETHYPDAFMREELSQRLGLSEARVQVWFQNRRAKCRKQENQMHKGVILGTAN
# Sequence of ALX4 (Homo sapiens, UniProt Q9H161 200-286) (Q9H161 200-286): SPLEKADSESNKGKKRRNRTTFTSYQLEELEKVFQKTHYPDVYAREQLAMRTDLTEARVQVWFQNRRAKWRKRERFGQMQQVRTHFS
# Sequence of HOXC9 (Homo sapiens, UniProt P31274 178-260, R222W) (P31274 178-260 R222W): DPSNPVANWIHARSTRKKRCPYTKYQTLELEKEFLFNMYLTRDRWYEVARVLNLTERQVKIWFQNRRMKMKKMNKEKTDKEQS
# Sequence of HOXA4 (Homo sapiens, UniProt Q00056 201-287, W262F) (Q00056 201-287 W262F): as the sequence (Q00056 201-287 R217L) above, with L17R, W62F counted along it
# Sequence of HOXB9 (Homo sapiens, UniProt P17482 171-250, R186Q) (P17482 171-250 R186Q): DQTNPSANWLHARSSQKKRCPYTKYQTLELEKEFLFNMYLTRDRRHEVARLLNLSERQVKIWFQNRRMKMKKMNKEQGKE
# Sequence of HOXC10 (Homo sapiens, UniProt Q9NYD6 254-340, K271E) (Q9NYD6 254-340 K271E): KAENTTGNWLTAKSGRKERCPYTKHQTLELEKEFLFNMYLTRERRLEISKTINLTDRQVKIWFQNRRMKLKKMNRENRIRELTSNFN
# Sequence of PROP1 (Homo sapiens, UniProt O75360 56-141, R99H) (O75360 56-141 R99H): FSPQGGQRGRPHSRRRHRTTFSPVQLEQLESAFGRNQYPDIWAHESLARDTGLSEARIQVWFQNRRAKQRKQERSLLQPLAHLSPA
# Sequence of VAX1 (Homo sapiens, UniProt Q5SQQ9 86-172) (Q5SQQ9 86-172): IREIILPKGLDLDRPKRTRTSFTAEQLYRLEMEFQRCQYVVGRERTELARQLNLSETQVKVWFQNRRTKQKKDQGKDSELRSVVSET
# Sequence of ALX1 (Homo sapiens, UniProt Q15699 118-204) (Q15699 118-204): as the sequence (Q15699 118-204 L144R) above, with R27L counted along it
# Sequence of HOXB6 (Homo sapiens, UniProt P17509 132-218, K202E) (P17509 132-218 K202E): as the sequence (P17509 132-218) above, with K71E counted along it
# Sequence of HOXC9 (Homo sapiens, UniProt P31274 178-260) (P31274 178-260): as the sequence (P31274 178-260 R222W) above, with W45R counted along it
# Sequence of ALX3 (Homo sapiens, UniProt O95076 139-225, L168Q) (O95076 139-225 L168Q): as the sequence (O95076 139-225 N203S) above, with L30Q, S65N counted along it
# Sequence of ALX1 (Homo sapiens, UniProt Q15699 118-204, L144V) (Q15699 118-204 L144V): as the sequence (Q15699 118-204 L144R) above, with R27V counted along it
# Sequence of HOXA2 (Homo sapiens, UniProt O43364 129-215, R185T) (O43364 129-215 R185T): as the sequence (O43364 129-215 R185K) above, with K57T counted along it
# Sequence of HOXC10 (Homo sapiens, UniProt Q9NYD6 254-340) (Q9NYD6 254-340): as the sequence (Q9NYD6 254-340 K271E) above, with E18K counted along it
# Sequence of PROP1 (Homo sapiens, UniProt O75360 56-141, F88S) (O75360 56-141 F88S): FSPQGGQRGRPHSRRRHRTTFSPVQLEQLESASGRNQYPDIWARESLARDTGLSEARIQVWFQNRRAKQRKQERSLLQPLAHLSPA
# Sequence of ALX3 (Homo sapiens, UniProt O95076 139-225, L168V) (O95076 139-225 L168V): as the sequence (O95076 139-225 N203S) above, with L30V, S65N counted along it
# Sequence of SHOX (Homo sapiens, UniProt O15266 103-189, R173C) (O15266 103-189 R173C): as the sequence (O15266 103-189) above, with R71C counted along it
# Sequence of HOXB9 (Homo sapiens, UniProt P17482 171-250, T197M) (P17482 171-250 T197M): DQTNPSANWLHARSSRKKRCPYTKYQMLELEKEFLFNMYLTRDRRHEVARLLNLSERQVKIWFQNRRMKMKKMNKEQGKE
# Sequence of HOXA2 (Homo sapiens, UniProt O43364 129-215) (O43364 129-215): as the sequence (O43364 129-215 R185K) above, with K57R counted along it
# Sequence of VAX1 (Homo sapiens, UniProt Q5SQQ9 86-172, T142I) (Q5SQQ9 86-172 T142I): as the sequence (Q5SQQ9 86-172) above, with T57I counted along it
# Sequence of HOXA7 (Homo sapiens, UniProt P31268 116-202) (P31268 116-202): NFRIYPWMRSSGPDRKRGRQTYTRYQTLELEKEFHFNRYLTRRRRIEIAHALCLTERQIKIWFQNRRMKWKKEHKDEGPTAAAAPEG
# Sequence of HOXA4 (Homo sapiens, UniProt Q00056 201-287, W262R) (Q00056 201-287 W262R): as the sequence (Q00056 201-287 R217L) above, with L17R, W62R counted along it
# Sequence of VAX1 (Homo sapiens, UniProt Q5SQQ9 86-172, K157R) (Q5SQQ9 86-172 K157R): as the sequence (Q5SQQ9 86-172) above, with K72R counted along it
# Sequence of HOXA7 (Homo sapiens, UniProt P31268 116-202, W177C) (P31268 116-202 W177C): as the sequence (P31268 116-202) above, with W62C counted along it
# Sequence of HOXC9 (Homo sapiens, UniProt P31274 178-260, R193K) (P31274 178-260 R193K): as the sequence (P31274 178-260 R222W) above, with R16K, W45R counted along it
# Sequence of HOXD13 (Homo sapiens, UniProt P35453 263-343, T313A) (P35453 263-343 T313A): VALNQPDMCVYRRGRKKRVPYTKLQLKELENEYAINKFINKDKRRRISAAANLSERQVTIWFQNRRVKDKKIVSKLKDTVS
# Sequence of ALX4 (Homo sapiens, UniProt Q9H161 200-286, Q225E) (Q9H161 200-286 Q225E): as the sequence (Q9H161 200-286) above, with Q26E counted along it
# Sequence of HOXB9 (Homo sapiens, UniProt P17482 171-250) (P17482 171-250): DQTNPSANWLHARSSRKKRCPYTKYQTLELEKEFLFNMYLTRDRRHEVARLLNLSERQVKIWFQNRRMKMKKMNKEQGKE
# Sequence of PROP1 (Homo sapiens, UniProt O75360 56-141) (O75360 56-141): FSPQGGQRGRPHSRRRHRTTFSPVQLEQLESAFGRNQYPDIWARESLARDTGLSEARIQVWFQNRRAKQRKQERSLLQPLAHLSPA
sequence,measurement,setting,value
CTCATTAA,binding signal,HOXB4 [1],"13.2 upbm affinity estimate (log intensity, higher = more binding, comparable within an allelic series)"
same,binding signal,SHOX [2],"11.5 upbm affinity estimate (log intensity, higher = more binding, comparable within an allelic series)"
same,binding signal,VENTX [3],"12 upbm affinity estimate (log intensity, higher = more binding, comparable within an allelic series)"
same,binding signal,HOXB9 [4],"10.1 upbm affinity estimate (log intensity, higher = more binding, comparable within an allelic series)"
same,binding signal,HOXA4 [5],"10.6 upbm affinity estimate (log intensity, higher = more binding, comparable within an allelic series)"
same,binding signal,HOXC9 [6],"12.5 upbm affinity estimate (log intensity, higher = more binding, comparable within an allelic series)"
same,binding signal,VENTX [7],"12.8 upbm affinity estimate (log intensity, higher = more binding, comparable within an allelic series)"
same,binding signal,HOXA7 [8],"11.5 upbm affinity estimate (log intensity, higher = more binding, comparable within an allelic series)"
same,binding signal,HOXC10 [9],"12.2 upbm affinity estimate (log intensity, higher = more binding, comparable within an allelic series)"
same,binding signal,ALX4 [10],"13.6 upbm affinity estimate (log intensity, higher = more binding, comparable within an allelic series)"
same,binding signal,PAX4,"11.6 upbm affinity estimate (log intensity, higher = more binding, comparable within an allelic series)"
same,binding signal,VENTX [11],"12 upbm affinity estimate (log intensity, higher = more binding, comparable within an allelic series)"
same,binding signal,HOXB6 [12],"9.97 upbm affinity estimate (log intensity, higher = more binding, comparable within an allelic series)"
same,binding signal,ALX4 [13],"12.6 upbm affinity estimate (log intensity, higher = more binding, comparable within an allelic series)"
same,binding signal,HOXA2 [14],"13.3 upbm affinity estimate (log intensity, higher = more binding, comparable within an allelic series)"
same,binding signal,HOXA4 [15],"12.5 upbm affinity estimate (log intensity, higher = more binding, comparable within an allelic series)"
same,binding signal,HOXB9 [16],"11.8 upbm affinity estimate (log intensity, higher = more binding, comparable within an allelic series)"
same,binding signal,HOXB4 [17],"13.9 upbm affinity estimate (log intensity, higher = more binding, comparable within an allelic series)"
same,binding signal,HOXC9 [18],"12.6 upbm affinity estimate (log intensity, higher = more binding, comparable within an allelic series)"
same,binding signal,ALX1 [19],"11.5 upbm affinity estimate (log intensity, higher = more binding, comparable within an allelic series)"
same,binding signal,ALX3 [20],"8.32 upbm affinity estimate (log intensity, higher = more binding, comparable within an allelic series)"
same,binding signal,HOXD13 [21],"10.7 upbm affinity estimate (log intensity, higher = more binding, comparable within an allelic series)"
same,binding signal,SHOX [22],"9.2 upbm affinity estimate (log intensity, higher = more binding, comparable within an allelic series)"
same,binding signal,HOXC9 [23],"12.5 upbm affinity estimate (log intensity, higher = more binding, comparable within an allelic series)"
same,binding signal,HOXA2 [24],"13.6 upbm affinity estimate (log intensity, higher = more binding, comparable within an allelic series)"
same,binding signal,ALX1 [25],"11.2 upbm affinity estimate (log intensity, higher = more binding, comparable within an allelic series)"
same,binding signal,HOXD13 [26],"11.9 upbm affinity estimate (log intensity, higher = more binding, comparable within an allelic series)"
same,binding signal,HOXA4 [27],"14 upbm affinity estimate (log intensity, higher = more binding, comparable within an allelic series)"
same,binding signal,HOXC10 [28],"12 upbm affinity estimate (log intensity, higher = more binding, comparable within an allelic series)"
same,binding signal,ALX3 [29],"12.3 upbm affinity estimate (log intensity, higher = more binding, comparable within an allelic series)"
same,binding signal,PROP1 [30],"11 upbm affinity estimate (log intensity, higher = more binding, comparable within an allelic series)"
same,binding signal,PROP1 [31],"10.6 upbm affinity estimate (log intensity, higher = more binding, comparable within an allelic series)"
same,binding signal,VAX1 [32],"13.7 upbm affinity estimate (log intensity, higher = more binding, comparable within an allelic series)"
same,binding signal,ALX3 [33],"10.1 upbm affinity estimate (log intensity, higher = more binding, comparable within an allelic series)"
same,binding signal,HOXD13 [34],"11.7 upbm affinity estimate (log intensity, higher = more binding, comparable within an allelic series)"
same,binding signal,HOXB9 [35],"11.5 upbm affinity estimate (log intensity, higher = more binding, comparable within an allelic series)"
same,binding signal,HOXC9 [36],"10.9 upbm affinity estimate (log intensity, higher = more binding, comparable within an allelic series)"
same,binding signal,ALX3 [37],"9.58 upbm affinity estimate (log intensity, higher = more binding, comparable within an allelic series)"
same,binding signal,PROP1 [38],"7.48 upbm affinity estimate (log intensity, higher = more binding, comparable within an allelic series)"
same,binding signal,VAX1 [39],"13.5 upbm affinity estimate (log intensity, higher = more binding, comparable within an allelic series)"
same,binding signal,HOXA2 [40],"10.7 upbm affinity estimate (log intensity, higher = more binding, comparable within an allelic series)"
same,binding signal,HOXA7 [41],"8.81 upbm affinity estimate (log intensity, higher = more binding, comparable within an allelic series)"
same,binding signal,ALX1 [42],"12 upbm affinity estimate (log intensity, higher = more binding, comparable within an allelic series)"
same,binding signal,HOXA4 [43],"12 upbm affinity estimate (log intensity, higher = more binding, comparable within an allelic series)"
same,binding signal,ALX3 [44],"8.41 upbm affinity estimate (log intensity, higher = more binding, comparable within an allelic series)"
same,binding signal,HOXA2 [45],"12.9 upbm affinity estimate (log intensity, higher = more binding, comparable within an allelic series)"
same,binding signal,VAX1 [46],"13.6 upbm affinity estimate (log intensity, higher = more binding, comparable within an allelic series)"
same,binding signal,HOXB6 [47],"11.9 upbm affinity estimate (log intensity, higher = more binding, comparable within an allelic series)"

# Source: article PMC11006913
